An excerpt weighted towards active compounds, which were near 8.1% of everything screened.
PINK1 modulator: PINK1 expression modulation | PINK1 immunofluorescence, high-content cytometry, 24 h | AID 624263 | hit rate 0.2% among 410,000 | Potency, µM (titrated, usually from 76.6 µM), for the others: at the highest dose activation (PINK1 increase), hits mostly activators; active = well fitted activation curve with a large enough effect; inconclusive = small, poorly fitted or top-dose-only effect; cell line not stated here; also: % of control where 0% means no effect; nearly all actives have a fitted effect of over 65% in size
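PINK1 protein, normally rapidly degraded, was detected by immunofluorescence after 24 hour compound treatment of a stable cell line. Titration data (5 concentrations) came from laser-scanning cytometry, with CCCP-treated wells as controls.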
Epigenetic derep: derepresses silenced GFP reporter in murine cells. murine LDR cells, GFP reporter derepression, 30 h. Potency, µM (top dose mostly 53.9 µM), inactives show top-dose GFP activation, most hits filed as activators. hit rate 0.2% among 280,000; also: % of control where 0% means no effect; nearly all actives have a fitted effect of over 60% in size
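In this reporter-derepression format, murine cells bearing a silenced integrated CMV-GFP locus incubate with test compound (30 h, 37 C), then are washed and imaged; fluorescent objects of 20–120 um count as induced cells.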
Gal4-VP16 FLuc: Gal4-VP16 reporter inhibition counter-screen. Drosophila S2 Gal4-VP16 UAS-luciferase, luminescence, 20 h. hit rate 3.5% among 310,000. Potency, µM (highest dose often 53.6 µM), inactives show top-dose activity, negative = inhibition, usual class: inhibitors. AID 2546;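 also: Gal4-VP16 expression switched on by copper sulfate through the metallothionein promoter; % is scaled to controls: 0 for no effect and ±100 for the full control effect; nearly all actives have a fitted effect of over 50% in size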
Sfp inh: blocks B. subtilis Sfp PPTase activity | Q9F4F7 | Biochemical Sfp PPTase activity, qHTS | Potency, µM, for the others: largest response in the series, negative = inhibition, most hits filed as inhibitors | hit rate 3.5% among 310,000 | AID 1490;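 also: the enzyme is Sfp with the accession as filed and its product quenches rhodamine fluorescence; 0% = enzyme reaction without inhibitor and -100% = no enzyme wells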
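Buffer: 50 mM Hepes-Na pH 7.6, 10 mM MgCl2, 0.01% Nonidet P-40, 0.01% BSA. Enzyme 15 nM, pre-exposed to compound 15 min; substrates then added and fluorescence change tracked over 30 min.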
ClpP mod: qHTS Assay for Activators of ClpP; AID 651965, 2013; Potency, µM (titrated, usually from 57.5 µM), for inactives: at the highest dose activity change, negative = active; hit rate 1.9% among 340,000; purified B. subtilis ClpP, FRET peptide cleavage, 20 min; ATP-dependent Clp protease proteolytic subunit (Bacillus subtilis (strain 168)), P80244; active = well fitted falling curve with a large enough effect; inconclusive = small, poorly fitted or top-dose-only effect; inactive = no such curve, though single readings can be large or run the other way; also: the source files actives as falling curves though it sought activators and does not explain the sign; nearly all actives have a fitted effect of over 65% in size
Target sequence (P80244 whole entry, looked up): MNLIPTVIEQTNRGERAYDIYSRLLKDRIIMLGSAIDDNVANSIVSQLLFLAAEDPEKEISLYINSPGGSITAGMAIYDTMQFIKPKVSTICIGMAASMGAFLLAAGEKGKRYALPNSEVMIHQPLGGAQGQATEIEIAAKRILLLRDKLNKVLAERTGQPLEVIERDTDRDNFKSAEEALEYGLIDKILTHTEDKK
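ClpP 10 microg/mL final, pH 8 Tris/KCl buffer with BSA, glycerol, Tween-20; compound pinned in; FRET-FV substrate; RT 20 min; Ex320/Em430; ΔFRET vs ADEP 5.8 microM, DMSO, no enzyme.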
RORg inh: blocks mouse ROR gamma transcriptional activity; AID 2551; Drosophila S2 Gal4-RORgamma UAS-luciferase reporter, 20 h; hit rate 5.4% among 310,000; Potency, µM (titrated, usually from 53.6 µM), for the others: at the highest dose activity change, negative = inhibition, usual class: inhibitors; also: % is scaled to controls: 0 for no effect and ±100 for the full control effect; nearly all actives have a fitted effect of over 60% in size
Target sequence (P51450 whole entry, looked up, the tested form may be a part): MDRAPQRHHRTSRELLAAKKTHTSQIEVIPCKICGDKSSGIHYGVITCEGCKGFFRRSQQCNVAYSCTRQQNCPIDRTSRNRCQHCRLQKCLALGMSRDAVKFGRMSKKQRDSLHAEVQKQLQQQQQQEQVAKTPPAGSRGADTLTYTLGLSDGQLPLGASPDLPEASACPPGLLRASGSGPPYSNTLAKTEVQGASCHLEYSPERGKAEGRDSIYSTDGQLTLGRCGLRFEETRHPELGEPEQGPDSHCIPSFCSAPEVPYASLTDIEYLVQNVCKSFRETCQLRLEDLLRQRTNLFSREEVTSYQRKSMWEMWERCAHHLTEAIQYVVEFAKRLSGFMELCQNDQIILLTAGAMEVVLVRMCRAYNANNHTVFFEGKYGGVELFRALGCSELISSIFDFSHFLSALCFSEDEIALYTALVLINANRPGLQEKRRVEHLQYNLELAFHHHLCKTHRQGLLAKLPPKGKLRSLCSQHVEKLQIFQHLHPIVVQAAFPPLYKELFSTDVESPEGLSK
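Luminescence from a UAS-regulated Photinus luciferase reporter in stably transfected Drosophila Schneider cells is measured; decreased signal marks ROR gamma inhibition. Fusion expression is induced by 700 uM copper sulfate for 20 hr.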
* hit, by the source's call; ? = inconclusive; nt = no result shown; ! = not confirmed by another sample; [ ] = remark or other dose. Unless noted, calls follow the shape of the dose curve; as a rule, active = well fitted curve in the direction sought with a large enough effect; inconclusive = small, poorly fitted or top-dose-only effect, or another doubt; inactive = no such curve, though single readings can be large; an effect the other way counts as inactive or inconclusive. Potency is read from the fitted curve at half-maximal effect.

SMILES | PINK1 modulator | Epigenetic derep | Gal4-VP16 FLuc | Sfp inh | ClpP mod | RORg inh
Cc1ccc(C(=O)NC(=S)Nc2ccccc2N2CCOCC2)cc1C | 2% | nt | 7.9µM* | 4% | 1% | 4.5µM*
COc1ccc(C)c2sc(NC(=O)c3ccc(S(=O)(=O)N4CCCCC4)cc3)nc12 | -4% | 8% | nt | nt | -3% | nt
Cc1nn(C)c(C)c1/C=N/NC(=O)CCn1nc(C)c([N+](=O)[O-])c1C | 1% | -3% | 3.5µM* | 15% | -1% | -7%
CCCCOc1ccc(-c2csc(N)n2)cc1[N+](=O)[O-] | 0% | -1% | ? | 40µM* | 1% | 38%[10 µM]
Cc1cc(C)c(C(=O)c2cccs2)c(C)c1 | 2% | nt | nt | nt | nt | nt
CC1CC(C)CN(S(=O)(=O)c2ccc(C(=O)Nc3nnc(-c4cccs4)o3)cc2)C1 (stereo unspecified) | 1% | 4% | 0.5µM* | -3% | -2% | 0.25µM*
COC(=O)c1cn(CCOc2ccccc2)c2ccccc12 | 0% | 0% | 4% | -9% | -1% | 35%
S=c1[nH]ccn1-c1c(Cl)cccc1Cl | 0% | -1% | -1% | 5% | nt | -43%
Cc1ccc(-n2nc(CO)c(C(=O)NCCCCc3ccccc3)n2)cc1C | 1% | 3% | nt | nt | 25µM* | nt
CCC1CCCCN1CCCNC(=O)c1ccc2c(c1)sc1nc(-c3ccc(F)cc3)cn12 (stereo unspecified) | 2% | 0% | nt | nt | -25% | nt
COc1ccc(-c2cc(C(F)(F)F)nc(SCC(=O)NCc3cccs3)n2)cc1OC | ? | -2% | -10% | -12% | 25µM* | 18%
CC(=O)Nc1ccc(S(=O)(=O)O)c2cc(S(=O)(=O)O)c(N=Nc3ccc(N=Nc4ccc(S(=O)(=O)O)cc4)c4ccc(S(=O)(=O)O)cc34)c(O)c12 | 0% | nt | nt | nt | 0% | nt
COc1cccc(CN2CC34CCC(CC3S2(=O)=O)O4)c1 (stereo unspecified) | nt | nt | 0% | 1% | nt | 11%
Cc1cc(NC(=O)CSc2nnc(-c3cccnc3)n2Cc2ccccc2)no1 | 1% | -5% | -10% | 22% | 3.2µM* | 17%
CCCc1nnc(NC(=O)CN2CCN(C)CC2)s1 | 0% | 0% | -6% | -19% | 0% | 3%
CC1=C(CC(=O)O)c2cc(F)ccc2/C1=C\c1ccc(S(C)=O)cc1 (stereo unspecified) | nt | 2% | ? | 79µM*! | 0% | -6%
FC(F)Sc1nc2ccccc2[nH]1 | 0% | 0% | ? | -3% | nt | 13µM*
O=C(NCCc1nnc2n1CCN(Cc1ccc(F)cc1)CC2)c1ccco1 | 0% | nt | nt | nt | nt | nt
CCc1ccc(N2CC(C(=O)N/N=C/c3cc([N+](=O)[O-])ccc3O)CC2=O)cc1 (stereo unspecified) | 2% | 2% | 10µM* | 22% | nt | 4.5µM*
COCCCN1C(=O)C2C(C(=O)Nc3cc(C)cc(C)c3)C3C=CC2(O3)C1C(=O)NC1CCCCC1 (stereo unspecified) | 3% | nt | 5% | 40µM* | nt | 1%
Cc1ccc(-c2ccccc2NC(=O)CS(=O)CC(=O)Nc2ccc(C)c(Cl)c2)o1 (stereo unspecified) | 9% | nt | -14% | 6% | 0% | ?
CCOC(=O)CCCCC(=O)c1[nH]c(=O)[nH]c1CSc1nnc2c3cc(Br)ccc3n(C)c2n1 | nt | 0% | ? | ? | nt | 5µM*
CCOC(=O)c1sc(NC(=O)CNCc2ccccn2)c(C(=O)OCC)c1C | 1% | 1% | ? | 9% | nt | 7.9µM*
CN(C(=S)NC(=O)c1ccc(Cl)cc1)C1CCCCC1 | 4% | nt | 0.79µM* | 50µM* | -1% | 0.32µM*
COc1cc(OC)c(/C=C/c2nccc3ccccc23)c(OC)c1 | ? | nt | nt | nt | -7% | nt
SMILES | PINK1 modulator | Epigenetic derep | Gal4-VP16 FLuc | Sfp inh | ClpP mod | RORg inh
S=c1nc2ccccc2c2nc(-c3ccccc3Cl)[nH]n12 | 2% | nt | 1.6µM* | -24% | 0% | 0.35µM*
CCCN1CCN(C(=O)Cn2ncc3c4ccccc4n(Cc4cccc(Cl)c4)c3c2=O)CC1 | 1% | 6% | nt | nt | -29% | nt
O=C(Nc1ccc(F)cc1)c1ccc2ncsc2c1 | 0% | nt | 6% | ? | -2% | -1%
COc1ccc(NC(=S)NC(=O)C2CCC2)cc1 | -1% | nt | 11µM* | -5% | -1% | 8.9µM*
CC12CCC=CC1C(c1cccc(Br)c1)N(Cc1ccccc1)C2=O (stereo unspecified) | nt | nt | 13µM* | -9% | nt | ?
Cc1c(CN(C)C(=O)c2cc(-c3ccccc3)nc3ccc(Br)cc23)cnn1C | 0% | 1% | nt | nt | -3% | nt
Cc1ccc(C)c(NC(=O)CSc2ncc3c(n2)-c2ccc(Cl)cc2N(C)S3(=O)=O)c1 | 1% | 5% | nt | nt | 5% | nt
Cc1cccc(SCc2noc(C(=O)NC(C)C)c2C(=O)O)c1 | -1% | -1% | 16µM* | 7% | 1% | ?
Cc1cc(O)c(C(c2ccccc2)N2CCC(C)CC2)c(=O)n1Cc1ccco1 (stereo unspecified) | 0% | 0% | nt | nt | -3% | nt
CCOC(=O)c1c(C)[nH]c(C=Nc2ccccc2)c1O | nt | -1% | 20% | 40µM* | nt | 38%
CCN(c1ccccc1)S(=O)(=O)c1ccc(NC(=O)c2cc(=O)c3ccc(C)c(C)c3o2)cc1 | 0% | 6% | nt | nt | -2% | nt
COc1ccc2oc(C(=O)OCC(=O)N(CCC#N)c3ccccc3)c(C)c2c1 | -2% | nt | -2% | 0% | 32µM* | -12%
CC(C)(C)OC(=O)N1C2C=CC1C1=COCCN1C2=O (stereo unspecified) | nt | nt | 1% | 10% | nt | 31%
COc1cccc(CNC(=O)c2ccc(-c3nc(CSc4ccccc4)c(C)o3)cc2)c1 | 3% | 7% | nt | nt | -14% | nt
Cc1ccc(NCc2cccn2-c2nnc(N3CCC(C(=O)NCc4ccc(F)cc4)CC3)s2)cc1 | 0% | 4% | nt | nt | -2% | nt
CC(CC(=O)Nc1ccc(F)cc1)S(=O)(=O)c1cc2c3c(c1)CCN3C(=O)CC2 (stereo unspecified) | 0% | 1% | nt | nt | 1% | nt
O=C(NNC1=Nc2ccccc2SC1)c1cccc([N+](=O)[O-])c1 | 2% | -1% | -26% | 15% | nt | ?
Cc1cc(/C=C2/SC(=O)NC2=O)c(C)n1-c1ccc(N2CCOCC2)cc1 | ? | -1% | -5% | 7% | 3% | 31%
Cc1nc(C(=O)N(Cc2cc3ccc(F)cc3nc2N2CCC(O)CC2)CC2CCCO2)cs1 (stereo unspecified) | 1% | nt | nt | nt | nt | nt
O=C(CSc1ccc(Cl)cc1)NCc1ccco1 | 1% | -7% | -7% | 89µM* | -2% | -28%
